From PMC10726135, “HNF4α isoforms regulate the circadian balance between carbohydrate and lipid metabolism in the liver”
In all, about 18,000 sequences were measured (“log2 normalized intensity”: median about 0.39, highest 2% from about 6.6 on). What follows is part of a selection rich in the highest values, with near analogues and random picks from the rest.

These sequences were tested against T1, HNF4alpha2 (COS-7 nuclear extract) (Homo sapiens, UniProt P41235 1-474) (assay: protein-binding microarray; COS-7 nuclear extract on double-stranded Agilent 4x180k PBM; binding buffer, salt, pH and temperature not given in the material; high values mean tight binding). Conditions: chain copies: 2; label: 3' end of strand 1 on the slide; dsDNA, one strand shown.
T1 sequence: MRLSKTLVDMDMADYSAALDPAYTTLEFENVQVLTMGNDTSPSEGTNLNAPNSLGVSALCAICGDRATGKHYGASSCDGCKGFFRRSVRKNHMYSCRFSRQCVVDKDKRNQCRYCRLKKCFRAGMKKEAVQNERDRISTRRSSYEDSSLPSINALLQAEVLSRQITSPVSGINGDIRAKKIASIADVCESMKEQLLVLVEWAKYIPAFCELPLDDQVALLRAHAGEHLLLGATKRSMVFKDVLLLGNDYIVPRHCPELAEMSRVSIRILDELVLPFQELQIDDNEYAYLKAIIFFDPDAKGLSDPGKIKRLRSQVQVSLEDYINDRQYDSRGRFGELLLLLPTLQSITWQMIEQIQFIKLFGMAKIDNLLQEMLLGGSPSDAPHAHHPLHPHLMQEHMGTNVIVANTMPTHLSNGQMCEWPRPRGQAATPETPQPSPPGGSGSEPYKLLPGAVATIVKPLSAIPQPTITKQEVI
Procedure, shortened: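 Double-stranded oligonucleotides of ~60 nt, representing ~44,000 test sequences in quadruplicate, made up a custom Agilent SurePrint G3 4x180k array. Nuclear extracts from COS-7 cells transiently transfected by CaPO4 with a human HNF4α isoform expression vector were applied, and bound HNF4α was imaged at 2-µm resolution on an Agilent G2565CA scanner. Binding signal refers to the background-corrected, normalized gProcessedSignal output of Agilent software.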

Sequence | binding signal [log2 normalized intensity]
CCTGACCCCCAGTGGAATGTGCCCTTTGACGCCTAGGGAGATTAGAGTATCGGTCGA | 4.95
ACTCATTTCACATTGGTGCCCTTTGCCTTTGCCTAGGGAGATTAGAGTATCGGTCGA | 3.97
TGGCACCTGAAGCTGCCCTTTGCACATGCCGCCTAGGGAGATTAGAGTATCGGTCGA | 4.08
TTAAAGGGCAGAAGAAGGGATTTAGATTAGGCCTAGGGAGATTAGAGTATCGGTCGA | -0.58
GGTGGACTTTGTAGCTCAAACAGTCTAAAAGCCTAGGGAGATTAGAGTATCGGTCGA | 2.3
CTTGACGCTAACTTCCAGATCAAAGGACATGCCTAGGGAGATTAGAGTATCGGTCGA | 0.608
CTCAGGTCAGGGAAGACTGATAAGAAAACTGCCTAGGGAGATTAGAGTATCGGTCGA | -0.891
CCTTTCCCCGCCCCGCGTCCGTGCACCCTTGCCTAGGGAGATTAGAGTATCGGTCGA | 4.42
TATACAAGAAAGAAAGAATGTTTGCTTCTGGCCTAGGGAGATTAGAGTATCGGTCGA | -0.716
CAAGGGTCAGTTCATTAAAAAAAAAAAAAAGCCTAGGGAGATTAGAGTATCGGTCGA | 1.19
TGCTGGAGATGAGGCTCAGACCTGACCTTTGCCTAGGGAGATTAGAGTATCGGTCGA | 6.49
AATGATTGCATAATCTGGCTCCAAAGTCTAGCCTAGGGAGATTAGAGTATCGGTCGA | 2.2
TTTGCTCCAGTTCCCAATAATTTCCTTATCGCCTAGGGAGATTAGAGTATCGGTCGA | -0.628
AATGTGCCCTTTGACCTCTCTCTCCTAACTGCCTAGGGAGATTAGAGTATCGGTCGA | 6.48
CTCATTCCTATTCGGTGCTGACCTTTGTTCGCCTAGGGAGATTAGAGTATCGGTCGA | 7.77
TTCCCTAAGATTCTGGTCAAAGGTCAATGAGCCTAGGGAGATTAGAGTATCGGTCGA | 7.36
CCATTTTGGACTTTGACCTCCAAAATTATAGCCTAGGGAGATTAGAGTATCGGTCGA | 10.4
TCCACAGTCAAGGCCAAAGGTTAAAAATAAGCCTAGGGAGATTAGAGTATCGGTCGA | 3.7
TAGCCAGACCTGTTCCTCTGCCCCTCATCGGCCTAGGGAGATTAGAGTATCGGTCGA | 1.7
TCTAAGATTGGCCCTGATAATCAATCCAGCGCCTAGGGAGATTAGAGTATCGGTCGA | -0.941
TTCCTGAAGATCGCAGACTTTGGACTCTGCGCCTAGGGAGATTAGAGTATCGGTCGA | 7.83
GATCCTCCCACTTCAGCCTCCCGAGTAGTTGCCTAGGGAGATTAGAGTATCGGTCGA | 2.81

Sequence | binding signal [log2 normalized intensity]
GTGCTCTGGGTCTGTCCTTTGTGTTTATGGGCCTAGGGAGATTAGAGTATCGGTCGA | 2.66
AAAATTAAGGTTCAAAGGGAAAAAATAATCGCCTAGGGAGATTAGAGTATCGGTCGA | -0.757
CCCCATGATGATAGCAAACACGATTGGATGGCCTAGGGAGATTAGAGTATCGGTCGA | 0.412
TGGGTTCAAAGGTCAGAAAAAGCTGACGCCGCCTAGGGAGATTAGAGTATCGGTCGA | 6.84
AGGTTAAGACTTTGAATCAGTAAATATTTGGCCTAGGGAGATTAGAGTATCGGTCGA | 0.901
TCCAAAATACGACCTTTGGACAGGGTGACGGCCTAGGGAGATTAGAGTATCGGTCGA | 6.8
GTGAACTTTGCCCTCTCTTTCTGGAACCTAGCCTAGGGAGATTAGAGTATCGGTCGA | 5.08
TAAGCTACTGAAAATGACCTTTGTTCCCTGGCCTAGGGAGATTAGAGTATCGGTCGA | 8.2
TTGTAGCCTCATTTCACCTTTGGTCTTTGGGCCTAGGGAGATTAGAGTATCGGTCGA | 4.78
ACCACCTTCCCCCATCCCCAACAAAGCTCTGCCTAGGGAGATTAGAGTATCGGTCGA | 4.7
CAATTAGAGCAAAGGTTACTGCAGAGAAGAGCCTAGGGAGATTAGAGTATCGGTCGA | 1.54
GTCAGTTGATAAACAGATAACTGGGGGCAAGCCTAGGGAGATTAGAGTATCGGTCGA | 0.764
GGAGTGACCCTGGGAGCAAAGGTCAAGAGTGCCTAGGGAGATTAGAGTATCGGTCGA | 6.55
GATGATCATGGCTCACTGCACCTTGACCTCGCCTAGGGAGATTAGAGTATCGGTCGA | 7.34
GCTCTAGACATCGACCTTTGTGGGCTTCAGGCCTAGGGAGATTAGAGTATCGGTCGA | 2.69
GCCCTCCCCCAGAGAGAACAGTCCTACAAAGCCTAGGGAGATTAGAGTATCGGTCGA | 2.08
GGTGTTAAAATAACGACCTTTGGGCTAAAAGCCTAGGGAGATTAGAGTATCGGTCGA | 3.81
GCCACATTCCCCGACTCCTGGGTGTGAGATGCCTAGGGAGATTAGAGTATCGGTCGA | 0.517
GGGGAGGTCAACCAGGGAAATTACCCTCTAGCCTAGGGAGATTAGAGTATCGGTCGA | -0.241
TCCCCGTCACCCTCCCCGCCACCCCCCAGAGCCTAGGGAGATTAGAGTATCGGTCGA | 7.45
AGAATCATCTTTGAGCTGGATGACCTTTGTGCCTAGGGAGATTAGAGTATCGGTCGA | 7.46
CACCCCCATGCAAGTTCCCACAGAGCCCACGCCTAGGGAGATTAGAGTATCGGTCGA | 4.54

Sequence | binding signal [log2 normalized intensity]
GAATTTGGACTTTGCACTAAAAGCCATGAGGCCTAGGGAGATTAGAGTATCGGTCGA | 5.86
TTGATCCAGGATCCTTCTTGACCAGGCAAGGCCTAGGGAGATTAGAGTATCGGTCGA | -0.434
TTTGGACTTTGGACTTGGGACTTTCGAGTTGCCTAGGGAGATTAGAGTATCGGTCGA | 7.8
GGCCTCCCCATCCTCATGACAGTACCTCTCGCCTAGGGAGATTAGAGTATCGGTCGA | 2.32
GCCAGCCAGGGCCACCCATCAGTGGACTTTGCCTAGGGAGATTAGAGTATCGGTCGA | 6.63
CATGGGTCTCTTCCTCAGTTTGTTCTTGGGGCCTAGGGAGATTAGAGTATCGGTCGA | 1.18
GGTATGTTAGATTAGTGTGCAGCTTTGTGTGCCTAGGGAGATTAGAGTATCGGTCGA | 2.1
TATGAGAGAGAGAGAGAGGTGGGCAAAGGTGCCTAGGGAGATTAGAGTATCGGTCGA | 1.53
AGAAGCTTGGTATGTCTGATGAATAGAAAGGCCTAGGGAGATTAGAGTATCGGTCGA | 0.62
TCCTTTGGATCATGTGTCTGAGCAAGTTTCGCCTAGGGAGATTAGAGTATCGGTCGA | 2.08
GTGACCTTTGACCTCAGAGAGCCGGAAACTGCCTAGGGAGATTAGAGTATCGGTCGA | 7.21
CATGCTCTTGGAATGTTGAACCTTTCTTTGGCCTAGGGAGATTAGAGTATCGGTCGA | 2.64
AACAAAAAGGGCAAAGGTCAGCTCATTCCCGCCTAGGGAGATTAGAGTATCGGTCGA | 6.63
GGCCAGGTGGGCTGCTCCCAGTGCCCTTTGGCCTAGGGAGATTAGAGTATCGGTCGA | 3.73
CCTTTACCCTGACCTGTCAAGCAATGATCTGCCTAGGGAGATTAGAGTATCGGTCGA | 1.25
GGAATGTTGCTGTGCTGCCCTCTTGTGGCCGCCTAGGGAGATTAGAGTATCGGTCGA | 1.66
AGCAATACATTGAACTTTGAACACCTCTTCGCCTAGGGAGATTAGAGTATCGGTCGA | 5.41
ACCTTTGCCCTTGACTTTTTGTGGGGGCAGGCCTAGGGAGATTAGAGTATCGGTCGA | 2.38
TGTAACTAACAACTGACCTTGCAGGCCAGGGCCTAGGGAGATTAGAGTATCGGTCGA | -0.838
TTAGCTTCCTCCCTTGGAATGTGACCTTAGGCCTAGGGAGATTAGAGTATCGGTCGA | 4.12
TATCCAATAAAACACTATCTTCTTTCAGTGGCCTAGGGAGATTAGAGTATCGGTCGA | 0.883
TCCTTCAGCGTGAACTTTGACATGAGAGAAGCCTAGGGAGATTAGAGTATCGGTCGA | 3.66

Sequence | binding signal [log2 normalized intensity]
AGAAATGTTATCTCAGTAGACTAACGTATGGCCTAGGGAGATTAGAGTATCGGTCGA | 0.476
CATCTTTGAGCTGGATGACCTTTGTCCTGGGCCTAGGGAGATTAGAGTATCGGTCGA | 8.57
GGAGGACTTTGGAATGGCAGTGCTTGTCCAGCCTAGGGAGATTAGAGTATCGGTCGA | 1.83
AAAGAGCCATGGACTGCTGACCTTTGAACCGCCTAGGGAGATTAGAGTATCGGTCGA | 9.3
TTGTATGTCCAAGGGTCACTCGACATTCATGCCTAGGGAGATTAGAGTATCGGTCGA | 3.02
AGCCCCAACCCACTGTTGCCCCTTCCAAAGGCCTAGGGAGATTAGAGTATCGGTCGA | 4.68
CACTCAATGCAGCAGCATTGGACCCTCCCAGCCTAGGGAGATTAGAGTATCGGTCGA | 5.46
CCTCTGTCTCTCAGGCACAGCTCGACCTTTGCCTAGGGAGATTAGAGTATCGGTCGA | 5.94
CAAGAATACGGATTCTTAAGGGCAAAGGTTGCCTAGGGAGATTAGAGTATCGGTCGA | 5.88
GAGTTCTTCAAGTCAGTCAAAATGAATAGTGCCTAGGGAGATTAGAGTATCGGTCGA | 1.32
AGTGTAAATATTTGAGGACACAAAGTGGACGCCTAGGGAGATTAGAGTATCGGTCGA | 2.09
ACCATCCACGGATGCATGATTGCTCTCTACGCCTAGGGAGATTAGAGTATCGGTCGA | -0.932
CAAATAAAGTTTGAGGAGAGTCAAAGGTTAGCCTAGGGAGATTAGAGTATCGGTCGA | 3.24
AAATCTGCCCAACCTTTGCCCCTGGAGGGAGCCTAGGGAGATTAGAGTATCGGTCGA | 3.74
TAACTATGGTCACGCGGCCAAAATGTTCAGGCCTAGGGAGATTAGAGTATCGGTCGA | 0.22
GAATTCTTGACTTTGGACTTTCAAAAGTTAGCCTAGGGAGATTAGAGTATCGGTCGA | 4.21
TCTGCAGACATGGACTCTGGGATCTCAGGGGCCTAGGGAGATTAGAGTATCGGTCGA | 1.24
AAGGGCAGCAGTAACCCCCCAGGAGCGAGTGCCTAGGGAGATTAGAGTATCGGTCGA | 3.54
CCCCCACTGCCTGACCCCAAGTAATAGCCGGCCTAGGGAGATTAGAGTATCGGTCGA | 5.25
ATGGAGCTGGAGGGCAAAGGTCAGAGGCTGGCCTAGGGAGATTAGAGTATCGGTCGA | 6.39
ATTGGAAGCTCTTTCCCTCCACCAAGTTTCGCCTAGGGAGATTAGAGTATCGGTCGA | 0.191
